Assay outcomes (PubChem BioAssay)
A selection: hits, their analogues and other compounds. The true share with any hit is near 4.1%.
hgDAF-12 ag: agonists of H. glycines DAF-12 nuclear receptor | HEK293 GAL4-hgDAF12 UAS-luciferase reporter, agonist luminescence; normalized to butyrate control | activation, % at 6.8 µM | 370,000 tested, 1.8% active;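 active = activation above a cutoff set at the mean of all screened compounds plus 3 SD, cut at about 10% in these data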;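 also: 0% = DMSO wells and 100% = sodium butyrate wells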
ssDAF-12 act: activates DAF-12 receptor from parasite S. stercoralis; HEK293 ssDAF-12/GRIP1 lit1-tk-luc reporter, luminescence; % of 3 µM dafachronic acid response; activation, % at 6.8 µM; 370,000 tested, 1% active;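 active = activation above the mean over all tested compounds plus 3 SD, cut at about 0.9% in these data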;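 also: 0% = DMSO-only wells and 100% = 3 µM delta7-dafachronic acid wells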
hcDAF12 agonist: activators of H. contortus DAF-12 nuclear receptor; AID 652067; activation, % at 6.8 µM; HEK293 hcDAF-12 lit1-tk-luc reporter, luminescence; 0% DMSO, 100% Δ7-dafachronic acid; 370,000 tested, 1.4% active;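 active = activation above the mean of all tested compounds plus 3 SD, cut at about 5.5% in these data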;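 also: 100% = response to 3 µM Δ7-dafachronic acid high control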
DAX1 inh-1: inhibits human nuclear receptor DAX1 | AID 504766 | inhibition, % at 6.75 µM | 340,000 tested, 0.99% active | P51843 | HEK293 Gal4-DAX1 luciferase reporter, luminescence;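 active = inhibition above the mean over all tested compounds plus 3 SD, cut at about 4.2% in these data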;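 also: 0% = DAX1-transfected cells with DMSO and 100% = empty-vector control cells with DMSO; inhibition shows as a rise in luminescence from relieved DAX1 repression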
Target sequence (P51843 207-470 limits assumed): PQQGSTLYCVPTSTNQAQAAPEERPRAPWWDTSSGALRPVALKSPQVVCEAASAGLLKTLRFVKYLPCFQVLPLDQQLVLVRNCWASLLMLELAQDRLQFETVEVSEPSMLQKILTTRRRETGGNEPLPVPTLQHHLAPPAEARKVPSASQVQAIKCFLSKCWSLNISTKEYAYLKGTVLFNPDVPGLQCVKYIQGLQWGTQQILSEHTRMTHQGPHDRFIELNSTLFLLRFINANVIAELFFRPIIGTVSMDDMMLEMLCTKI
DAX1 inh-2: inhibitors of DAX1 repression of SF-1 activated StAR promoter | inhibition, % at 6.8 µM | AID 652010 | 370,000 tested, 1.1% active | HEK293T StAR-luciferase reporter, SF-1/DAX-1 repression relief;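 active = inhibition above the mean over all tested compounds plus 3 SD, cut at about 3.6% in these data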;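 also: 0% = DAX-1 cells with DMSO and 100% = cells lacking DAX-1 with DMSO; higher inhibition means more luminescence from relief of DAX-1 repression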
DAX1 conf: NR0B1 (human) inhibition, confirmation | 2,400 tested, 87% active | inhibition, % at 6.8 µM | shares compounds with DAX1 inh-2 | HEK293T StAR-promoter luciferase reporter, SF-1/DAX-1 repression;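 active = inhibition above the average of every tested compound plus 3 SD, cut at about 3.8% in these data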;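 also: 0% = DAX-1 cells with DMSO and 100% = no DAX-1 control cells with DMSO; active compounds raise luminescence by relieving repression of the StAR reporter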
SF1 AF2mut Luc: nonselective inhibitor or artifact in SF-1 mutant DAX1 counter-screen. shares compounds with DAX1 inh-2. HEK293 StAR-luciferase, SF-1 AF2 mutant, luminescence. inhibition, % at 6.8 µM. 2,400 tested, 78% active;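 active = inhibition above the mean of all tested compounds plus 3 SD, cut at about 3% in these data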;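 also: 0% = DAX-1 transfected cells with DMSO and 100% = cells without DAX-1 with DMSO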
LXRb hcDAF ctr: counter-screen for hcDAF-12 agonists: agonists of human LXR-beta; AID 743027; shares compounds with hcDAF12 agonist; activation, % at 6.8 µM; HEK293 Gal4-LXR tk-luc reporter, luminescence, 24 h; normalized: DMSO 0%, positive control 100%; 3,400 tested, under 10 active;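 active = mean percent activation of the reporter above a cutoff set as the average over tested compounds plus their standard deviation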
hcDAF12 conf: confirmation of H. contortus DAF-12 agonists | HEK293 hcDAF-12 lit1-tk-luc reporter, luminescence; % of Δ7-dafachronic acid response | 3,400 tested, 61% active | activation, % at 6.8 µM | shares compounds with hcDAF12 agonist;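 active = mean activation across triplicate tests above the threshold derived from the earlier primary screen, cut at about 5.5% in these data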;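 also: 0% = DMSO only wells and 100% = 3 µM Δ7-dafachronic acid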
hgDAF12 ag: hgDAF-12 agonism, confirmation assay | shares compounds with hgDAF-12 ag | 3,300 tested, 80% active | AID 743050 | activation, % at 6.8 µM | HEK293 GAL4-hgDAF12 luciferase reporter, agonist mode; percent of butyrate response;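 active = mean activation over triplicate wells above the hit cutoff derived from the earlier primary screen, cut at about 11% in these data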;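 also: 0% = DMSO low control and 100% = 2 mM sodium butyrate high control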
LXR ag 2: counter-screen for DAF-12 agonists: agonists of human LXR-beta; shares compounds with hgDAF-12 ag; HEK293 Gal4-LXR luciferase reporter, 24 h; activation, % at 6.8 µM; 3,300 tested, under 10 active;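 active = mean activation of the triplicate above a set limit carried over from the primary screen, none filed active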
The depositor's hits bear a star; . = no result shown.

SMILES	hgDAF-12 ag	ssDAF-12 act	hcDAF12 agonist	DAX1 inh-1	DAX1 inh-2	DAX1 conf	SF1 AF2mut Luc	hgDAF12 ag	LXR ag 2	others
COCCCNc1ccn2nc(-c3cccc(Cl)c3)cc2n1	21.0*	0.5	8.5*	.	5.3*	13.3*	4.8*	20.9*	1.2	LXRb hcDAF ctr=1.9;hcDAF12 conf=9.2*
CC(=O)Nc1cccc(-c2cc3c(c4c2ccn4C)C2CCC3O2)c1 (stereo unspecified)	-0.9	-1.6	2.3	.	-0.6	.	.	.	.
O=C(O)c1cc(=O)c2cc(Cl)ccc2o1	0.1	-0.8	-0.4	-0.4	-0.8	.	.	.	.
CC(=O)c1cccc(Nc2ccc(Br)cc2)c1	14.4*	-0.6	4.4	.	9.7*	11.7*	6.3*	8.8	0.5
CC1(C)Cc2nc3sc(C(=O)NCCO)c(N)c3cc2CO1	5.3	-0.6	0.8	1.8	0.3	.	.	.	.
COc1ccc(S(=O)(=O)N2CCN(C(=O)C3COc4ccccc4O3)CC2)cc1 (stereo unspecified)	-0.8	-1.2	-0.8	0.3	-1.1	.	.	.	.
COc1ccc(OCCSc2ncccn2)cc1	12.3*	-0.6	6.9*	2.0	4.8*	11.2*	7.8*	.	.	LXRb hcDAF ctr=1.1;hcDAF12 conf=6.6*
CC1CCN(C(=O)c2cc3c(ccc4ccccc43)o2)CC1	12.0*	0.5	9.1*	-0.7	19.0*	10.3*	4.3*	.	.	LXRb hcDAF ctr=1.9;hcDAF12 conf=6.5*
COc1cc(C=NN2CCN(C(c3ccccc3)c3ccccc3)CC2)cc(OC)c1OC(C)=O	-0.6	-1.6	1.2	.	0.5	.	.	.	.
O=C(Nc1nc2ccccc2s1)NC1CCCCC1	17.8*	-0.3	6.1*	7.1*	6.1*	10.3*	6.0*	18.7*	1.0
Cc1ccc(/C=N/Nc2ccc(C(=O)O)cc2)o1	16.2*	0.6	6.3*	3.3	4.6*	8.4*	6.6*	12.8*	0.4
Cc1ccc2nc(-c3ccccc3)cc(C(=O)NNC(=O)c3csc(N4CCOCC4)n3)c2c1	-2.7	-1.1	0.4	-0.4	-1.8	.	.	.	.
COc1cc(SC)ccc1C(=O)Nc1ccc2c(c1)OCCO2	13.8*	0.8	8.2*	0.2	4.7*	9.2*	3.6*	16.1*	0.9	LXRb hcDAF ctr=1.7;hcDAF12 conf=7.2*
CNS(=O)(=O)c1ccc(NC(=O)c2csc(C)c2)cc1	-0.1	-0.4	-1.6	0.7	-1.2	.	.	.	.
COc1ccccc1N1CCN(/N=C/c2cc(OC)c(O)c(OC)c2)CC1	2.6	-0.9	-2.0	2.4	0.0	.	.	.	.
O=C1Nc2ccccc2N(C(=O)c2c(F)cccc2F)C1c1nc2ccccc2[nH]1 (stereo unspecified)	23.3*	0.2	4.3	.	13.8*	4.2*	3.1*	10.6*	0.4
O=C(Nc1nc2ccccc2[nH]1)c1cccs1	14.5*	0.3	3.8	0.7	6.6*	4.6*	4.6*	12.9*	0.7
OCCCNC(=S)Nc1ccc(Br)cc1Cl	0.6	-0.3	1.8	1.8	0.3	.	.	.	.
Cc1ccc(S(=O)(=O)N2CCN(C(=O)c3cc(S(=O)(=O)N(C)C)ccc3N3CCCC3)CC2)c(C)c1	-3.2	-0.9	-2.0	-0.2	0.5	.	.	.	.
O=C(O)c1cccc(S(=O)(=O)Nc2ccc(OCc3ccccc3)cc2)c1	1.0	-1.1	0.8	-1.2	0.3	.	.	.	.
Oc1ccc(Br)cc1-c1n[nH]c(=S)n1Cc1ccccc1	-2.0	-1.9	3.5	0.4	0.0	.	.	.	.
